# Bioassay records: PubChem, National Center for Advancing Translational Sciences (NCATS)
# The list is not random: actives were taken first. Their share in the collection is about 9%.
# ALDH1A1 block – ALDH1A1 (human) enzyme inhibition; Potency, µM (doses to about 75.3 µM), for inactives: at the highest dose activity, negative = inhibition, hits mostly inhibitors; AID 1030; P00352; 220,000 compounds, 7.3% hits; Purified ALDH1A1, NADH fluorescence, propionaldehyde substrate; active means well fitted inhibition curve with a large enough effect, not every such curve was filed as active; inconclusive means small, poorly fitted or top-dose-only effect, or another doubt; inactive means no such curve, though single readings can be large or run the other way;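 further: plate controls were no enzyme wells and a reference inhibitor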
# Target sequence (P00352 whole entry, looked up): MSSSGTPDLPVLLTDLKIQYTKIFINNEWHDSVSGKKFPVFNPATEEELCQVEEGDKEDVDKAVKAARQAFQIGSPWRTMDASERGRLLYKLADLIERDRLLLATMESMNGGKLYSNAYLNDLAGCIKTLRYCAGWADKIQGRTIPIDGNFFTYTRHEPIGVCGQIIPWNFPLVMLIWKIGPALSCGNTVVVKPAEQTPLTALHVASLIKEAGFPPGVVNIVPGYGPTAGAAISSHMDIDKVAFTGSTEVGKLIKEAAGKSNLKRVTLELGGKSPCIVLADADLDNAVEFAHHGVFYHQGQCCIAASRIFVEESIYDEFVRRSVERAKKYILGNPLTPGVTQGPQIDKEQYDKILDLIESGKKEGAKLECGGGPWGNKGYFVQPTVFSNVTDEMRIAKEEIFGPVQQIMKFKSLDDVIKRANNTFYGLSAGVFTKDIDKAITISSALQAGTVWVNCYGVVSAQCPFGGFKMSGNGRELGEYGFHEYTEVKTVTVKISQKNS
# HPGD inh – HPGD (human) dehydrogenase inhibition; P15428; purified HPGD, NADH fluorescence kinetic, PGE2 substrate; Potency, µM, inactives show at the top dose activity change, negative = inhibition, actives largely listed as inhibitors; 150,000 compounds, 4.3% hits; AID 894; active means well fitted inhibition curve with a large enough effect, not every such curve was filed as active; inconclusive means small, poorly fitted or top-dose-only effect, or another doubt; inactive means no such curve, though single readings can be large or run the other way; further: on the % scale 0 is the no-effect control and ±100 the full control effect
# Target sequence (P15428 whole entry, looked up): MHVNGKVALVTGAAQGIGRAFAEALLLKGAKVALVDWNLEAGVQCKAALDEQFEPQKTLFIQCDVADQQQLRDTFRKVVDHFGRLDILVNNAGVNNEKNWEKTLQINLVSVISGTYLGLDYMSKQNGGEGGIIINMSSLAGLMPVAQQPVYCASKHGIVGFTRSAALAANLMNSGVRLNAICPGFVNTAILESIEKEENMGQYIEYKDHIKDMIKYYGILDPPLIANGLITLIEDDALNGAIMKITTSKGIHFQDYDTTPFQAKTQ
#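 20 nM HPGD preincubated 15 min at room temperature with compound in 50 mM Tris-HCl pH 8, 0.01% Tween 20. Started with 1 mM NAD+ and 30 uM prostaglandin E2; NADH fluorescence (360/450 nm) read 5 times over 30-s intervals, last minus first.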
# HTT ATP protect – protects HTT-Q103 PC12 cells, measured by ATP. PC12 HTT-Q103 induced, cytoprotection, ATP luminescence, 40 h. Potency, µM (top dose mostly 56.4 µM), without a hit: cytoprotection (ATP increase), hits mostly activators. 230,000 compounds, 0.14% hits; further: % of control where 0% means no effect; nearly all actives have a fitted effect of over 45% in size
#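 Rat PC12, Q103 Htt exon1-GFP fusion, ecdysone promoter; tebufenozide inducer 100 nM final; compound titration; qHTS, 1500 cells/well; ATPlite luminescent read.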
# HttQ103 aggreg – reduces HttQ103-GFP aggregates in PC12 cells; PC12 HttQ103-GFP aggregates, Acumen cytometry, 40 h; Potency, µM (doses to about 46.1 µM), inactives show top-dose activity change, negative = inhibition, usual class: inhibitors; 220,000 compounds, 1.1% hits; further: on the % scale 0 is the no-effect control and ±100 the full control effect; nearly all actives have a fitted effect of over 60% in size
#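 Huntingtin Q103 exon 1–GFP aggregates in induced PC12 cells (100 nM tebufenozide) were quantified by cytometry from lysates, with compounds dosed in titration.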
# KinaseGlo FLuc – counter-screen: inhibitors of Kinase-Glo firefly luciferase. Kinase-Glo luciferase, ATP luminescence, 8 min. Potency, µM (series often up to 38.3 µM), inactives show top-dose activity change, negative = inhibition, actives largely listed as inhibitors. 200,000 compounds, 0.28% hits. AID 1379; further: on the % scale 0 is the no-effect control and ±100 the full control effect; nearly all actives have a fitted effect of over 60% in size
#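 Compounds were added to a substrate mix at pH 7.2 (50 mM imidazole, 10 uM ATP, within the enzyme's linear range), followed by Kinase-Glo detection reagent; luminescence was measured after 8 minutes at ambient temperature.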
# LMNA splice mod – modulators of lamin A splicing; HeLa LMNA splicing GFP/RFP minigene ratio, 48 h; Potency, µM (doses to about 46.1 µM), inactives show at the highest dose ratio change, negative = inhibition, hits mostly inhibitors; 200,000 compounds, 0.01% hits; AID 1487; active means well fitted inhibition curve with a large enough effect in the signal ratio, with a control signal flat, not every such curve was filed as active; inconclusive means small, poorly fitted or top-dose-only effect, or effect the other way, or a change in a side signal; the % refers to the signal ratio; further: on the % scale 0 is the no-effect control and ±100 the full control effect
#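 Read-out is the ratio of GFP to DsRed2 object intensity, acquired by 488 nm laser-scanning cytometry on HeLa lamin A-EGFP minigene reporter cells. Compound incubation 48 hrs at 37 °C in Opti-MEM with 2% FBS; DMSO 0.5% final.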
# * marks the source's active call; other numbers are inactive results; ? = inconclusive; . = no result given; ! = a repeat was not active; [ ] = another dose, or the depositor's remark. Unless noted, the call rests on the fitted dose curve; in most records, active means well fitted curve in the direction sought with a large enough effect; inconclusive means small, poorly fitted or top-dose-only effect, or another doubt; inactive means no such curve, though single readings can be large; an effect the other way counts as inactive or inconclusive. Potency means the concentration at half of the fitted maximal effect.
SMILES,ALDH1A1 block,HPGD inh,HTT ATP protect,HttQ103 aggreg,KinaseGlo FLuc,LMNA splice mod
Cc1nnc(SCC(=O)Nc2nsc(-c3ccccc3)n2)s1,-3%,-11%,-3%[0.074 µM],13µM*,2%,8%
O=C(NC1CCCCC1)c1ccc(-n2cnnn2)cc1,.,.,4%[10 µM],3%[9.22 µM],.,.
c1ccc(Cn2nnc3c(N4CCc5ccccc54)ncnc32)cc1,?,?,-3%[10 µM],-4%,1%,-16%
COc1cc(SC#N)ccc1N=Cc1c(C)[nH]n(-c2ccc(C)c(C)c2)c1=O,0.28µM*,-15%,-3%[10 µM],12%,?,?
C=C(C)CSC1=C(C#N)C(c2ccsc2)CC(=O)N1 (configuration not stated),16µM*,-19%,3%,-11%,1%,-2%
COc1cc2c3c(c1)C1(C(=O)N3C(C)(C)C=C2C)C(C#N)=C(N)Oc2cc(C)oc(=O)c21 (configuration not stated),4µM*,-9%,-9%,10%,-1%,?
O=C(O)c1cc(S(=O)(=O)NCc2ccco2)c(Cl)cc1Cl,20µM*,-18%,2%,5%,-1%,0%
CN(CCNC(=O)C1CCN(S(=O)(=O)c2cnc[nH]2)CC1)Cc1ccccc1,-14%,.,-13%,-6%,.,-1%
CCCCN1C(=O)c2ccc(C(=O)NCCN3C(=O)S/C(=C\c4cccnc4)C3=O)cc2C1=O,1.3µM*,-16%,-17%[10 µM],-8%,2%,?
CCOC(=O)CSc1nnc(NC(=O)c2cccc([N+](=O)[O-])c2)s1,-5%,-21%,10%[10 µM],5%,-2%,-5%
O=C(C1CC2C=CC1C2)N1CCN(c2ccccc2)CC1 (configuration not stated),11%,.,-35%,-5%,4%,7%[46 µM]
CCOc1cc(N2CCOCC2)c(OCC)cc1NC(C)C(=O)N1CCN(CC)CC1 (configuration not stated),22µM*,.,-13%,23%,-2%,?
O=C(Nc1ccc(OCC(F)(F)C(F)F)c(C(F)(F)F)c1)c1ccccc1O,2%,?,-3%[10 µM],5µM*,1%,?
COc1ccc(C)c2sc(=NC(=O)c3ccccc3)n(C)c12,?,?,2%[10 µM],-9%,13µM*,-15%
COC(=O)c1sc(NC(=O)c2cc(-c3ccccc3)nc3ccccc23)c(C#N)c1C,14µM*,3.5µM*,-44%,2.2µM*,0%,?
CC(C)N(CC#CCC(O)(c1ccccc1)C1CCCC1)CCO (configuration not stated),28µM*,.,-1%[10 µM],1%[9.22 µM],-2%,.
COc1ccc(C(NC(=O)c2cccnc2)c2cc(Cl)c3cccnc3c2O)cc1OC (configuration not stated),6%,-15%,-76%,2.8µM*,-2%,?
CC(C)CNS(=O)(=O)c1ccc(CCC(=O)N2CCN(c3ccccc3)CC2)cc1,?,.,-26%,8%,2%,.
CCCCCCCCCCCC1=C(O)C(=O)C=C(O)C1=O,24µM*,14µM*!,?,.,0%,.
CCNc1nc(NC(C)C)nc(N(C#N)CCOc2ccc(Cl)cc2Cl)n1,-1%,-17%,-5%,35µM*,-2%,-9%
Nc1cc(Cl)ccc1N1CCCCC1,-10%,.,20%[10 µM],8%[9.22 µM],-2%,40%[46 µM]
O=C(O)/C=C\C(=O)Nc1ccccc1F,35µM*,-4%,23%[10 µM],10%,5%,-5%
C(=N\Nc1nc2ccccc2[nH]1)/C1CCCCC1,2%,.,-19%,5%,-6%,-15%[46 µM]
CN[C@H]1CCc2cc(OC)c(OC)c(OC)c2-c2ccc(N[C@@H]3CCCCNC3=O)c(=O)cc21,-8%,-9%,-266%,.,2%,.
CC(=O)Nc1c(C(=O)NCc2ccccc2)nnn1Cc1ccccc1,1%,-2%,-8%,?,-2%,-1%
SMILES,ALDH1A1 block,HPGD inh,HTT ATP protect,HttQ103 aggreg,KinaseGlo FLuc,LMNA splice mod
CCOCCCNC(=O)/C(C#N)=C/c1ccc(C(=O)OC)cc1,?,.,-9%,-18%,1%,.
Oc1c(Cl)cc(Cl)cc1Sc1cc(Cl)cc(Cl)c1O,24µM*!,32µM*!,-53%,10µM*,2%,?
C=C1C(=O)[C@@]23[C@H](O)C[C@@H]4C(C)(C)CC[C@H](O)[C@]4(C)[C@@H]2C[C@H](O)[C@@H]1[C@H]3O,-2%,-15%,.,3.2µM*,0%,?
CCN(CC)S(=O)(=O)c1ccc(C(=O)N2CCCCC2)cc1,-15%,4µM*,-2%,7%,1%,0%
O=C1c2oc3ccc(Cl)cc3c(=O)c2C(c2cccnc2)N1Cc1ccco1 (configuration not stated),?,-2%,4%,-4%,-2%,-3%
CCc1ccc(-n2cccc2/C=C2/C(=N)N3C(=NC2=O)SN=C3S(C)(=O)=O)cc1,?,.,-31%,2%,5%,20%[9.22 µM]
CC1(C)C(=O)NCCN1C(=O)CSc1nccc(-c2ccc(Br)cc2)n1,15%,5%,-8%[10 µM],0%,0%,0%
N#C/C(=C/c1ccccc1[N+](=O)[O-])c1nc(C2CC2)cs1,11µM*,?,4%[10 µM],6%,3%,?
CCCCNC(=O)/C(=C\c1ccc([N+](=O)[O-])o1)NC(=O)c1ccccc1,-14%,.,-21%,?,4%,.
COc1ccc2cc(C)c(SCC(=O)Nc3cc(C)on3)nc2c1,0%,-27%,-8%,5%,2%,1%
Nc1nc(CSC(=S)N2CCCCC2)nc(Nc2ccccc2)n1,25µM*,.,10%[10 µM],?,4%,.
Cc1ccc(Cn2ccnc2SCC(=O)NCc2ccc(F)cc2)cc1,.,.,.,.,.,-6%[46 µM]
Cc1cc(C(=O)COC(=O)c2n[nH]c3ccccc23)c(C)n1C,13%,-8%,-16%[0.074 µM],-2%,-7%,-11%
O=C(/C=C/c1ccccc1[N+](=O)[O-])NC1CCCC1,14µM*,.,-30%,28%,1%,.
CCCn1nnc(NC(=O)c2ccc(F)cc2)n1,3%,-10%,-14%,7%,-7%,12%
COc1cccc(C(=O)NC2CCSC2=O)c1 (configuration not stated),?,-19%,2%,17%,-7%,5%
CCOC(=O)c1c(NC(=O)CSc2ccccc2C(=O)O)sc(C)c1C,2%,.,-8%[10 µM],-9%[9.22 µM],2%,.
